Assay results from PubChem BioAssay AID720697 (Broad Institute, 2013).
Measured potencies and affinities stand elsewhere. Results filed as inconclusive are left out. Calls of active or inactive are those of the source.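 The calls were made as follows: active = signal loss with fitted half-maximal concentration at or below twice the top valid tested dose in every test run; inconclusive = runs disagree, flat 30 to 70% signal loss, or poor fit; inactive = all runs flat, opposite direction, or potency beyond limit.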

Assay: general mammalian cell viability loss – inhibitor set, cherry-pick, set 2, cytotoxicity control for miR-122 modulator project, dose response (AID 720697);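 also: 0% = median of neutral control wells and -100% = MG132 positive control wells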
Settings: HEK293T viability, CellTiter-Glo luminescence, 48 h; series mostly up to 26 µM; activity change, negative = cytotoxicity: at the top concentration

Row | Structure (SMILES) | activity change, negative = cytotoxicity
1 | COCC(=O)N(C)C[C@H]1Oc2cc(C#Cc3cccnc3)ccc2S(=O)(=O)N([C@@H](C)CO)C[C@@H]1C | 3.54% (inactive)
2 | CCC(=O)N(C)C[C@H]1Oc2cc(C#Cc3ccccc3)ccc2S(=O)(=O)N([C@H](C)CO)C[C@H]1C | 43.2% (inactive)
3 | CCS(=O)(=O)Nc1ccc2c(c1)C(=O)N(C)[C@@H]1CC[C@@H](CC(=O)NCCCN3CCOCC3)O[C@H]1CO2 | 143% (inactive)
